Reference: PubChem BioAssay AID1460 (National Center for Advancing Translational Sciences (NCATS), 2008)
Out of some 270,000 compounds screened, about 5,800 (2.1%) were called active. Inconclusive results (about 16%) are left out. Calls follow the shape of the dose curve; as a rule, active = well fitted inhibition curve with a large enough effect; inconclusive = small, poorly fitted or top-dose-only effect; inactive = flat fitted curve, though single readings scatter. What follows is part of a selection rich in actives, with near analogues and random picks from the rest.

Each compound was assayed against Microtubule-associated protein tau (Homo sapiens) (UniProt P10636) (assay: qHTS for Inhibitors of Tau Fibril Formation, Thioflavin T Binding). Conditions: recombinant tau K18 P301L (four-repeat tau fragment), heparin-induced fibrillization, ThT fluorescence; series mostly up to 57.4 µM; activity, negative = inhibition: at the top concentration.
How it was run: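 Tau K18 P301L fragment (15 uM unlabeled plus 0.24 uM Alexa 594-labeled) in 100 mM sodium acetate pH 7 with compound, fibrillization induced by 20 uM heparin for 6 hr at 37 C. Thioflavin T (30 uM) added, fluorescence read after 1 hr (ex 450, em 510 nm).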
% is scaled to controls: 0 for no effect and ±100 for the full control effect; potency is read from the fitted curve at half-maximal effect.
Also: nearly all actives have a fitted effect of over 55% in size.

Microtubule-associated protein tau (Homo sapiens), sequence (P10636 561-689 P618L limits assumed): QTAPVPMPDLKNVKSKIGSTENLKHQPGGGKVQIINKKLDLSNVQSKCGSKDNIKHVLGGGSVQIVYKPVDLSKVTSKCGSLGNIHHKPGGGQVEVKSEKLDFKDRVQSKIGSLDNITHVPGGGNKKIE

**Q.** For `O=C(NCC(c1cccnc1)N1CCc2ccccc21)c1cccc(C(F)(F)F)c1` (stereo not drawn), which “activity, negative = inhibition” value is on record?
**A.** -1.15% (inactive)

**Q.** With `O=C(c1cccnc1)N(c1cc2sc(=O)oc2c2ccccc12)S(=O)(=O)c1ccccc1` as the compound, how does the Potency read?
**A.** 11.2 µM (active)

**Q.** For `Nc1ccc(N=Nc2ccccc2Cl)c(N)n1`, which Potency is on record?
**A.** 2 µM (active)

**Q.** `COC(=O)C1=C(C)NC(=O)NC1/C=C/c1ccccc1` (stereo not drawn) was tested. Which “activity, negative = inhibition” value did it give?
**A.** -3.02% (inactive)

**Q.** How did the Potency turn out when `COc1ccc(Cl)cc1C(=O)NNC(=S)NC(=O)/C=C/c1ccco1` was run?
**A.** 11.2 µM (active)

**Q.** With `O=c1cc(-c2ccccc2)nc(N2CCCCC2)[nH]1` as the compound, how does the “activity, negative = inhibition” value read?
**A.** 0.526% (inactive)

**Q.** `CCc1ccc(NC(=O)CCCc2nnc3n(CCCOC)c(=O)c4sccc4n23)cc1` was tested. Which “activity, negative = inhibition” value did it give?
**A.** -2.94% (inactive)

**Q.** With `Cc1c(C)n(Cc2ccc(Cl)cc2)c2ccc(C(=O)NCCc3ccc(S(N)(=O)=O)cc3)cc12` as the compound, how does the “activity, negative = inhibition” value read?
**A.** -2.45% (inactive)

**Q.** `CCn1cc2nc(SCc3ccccc3Cl)n(CCc3ccccc3)c(=O)c2n1` was tested. Which “activity, negative = inhibition” value did it give?
**A.** -12.5% (inactive)

**Q.** Which Potency does the source give for `O=C1c2ccccc2-c2ncnc3c(N4CCOCC4)cc(N4CCOCC4)c1c23` here?
**A.** 8.91 µM (active)

**Q.** How did the “activity, negative = inhibition” value turn out when `O=C(Nc1cccc(Cl)c1)c1csnn1` was run?
**A.** -9.63% (inactive)

**Q.** How did the Potency turn out when `O=C1/C(=C/c2ccc3c(c2)OCO3)CCC/C1=C\c1ccc2c(c1)OCO2` was run?
**A.** 3.98 µM (active)

**Q.** How did the “activity, negative = inhibition” value turn out when `CCc1cccc(NC(=O)c2cnc(N3CCOCC3)c3ccccc23)c1` was run?
**A.** -10.2% (inactive)

**Q.** With `CCN1CCN(c2cc(C)c3cc(NC(=O)c4cc(Cl)ccc4OC)ccc3n2)CC1` as the compound, how does the Potency read?
**A.** 14.1 µM (active)

**Q.** With `CCOc1ccc(NC(=O)c2c(NCc3cccc(OC)c3OC)sc3c2CCC3)cc1` as the compound, how does the “activity, negative = inhibition” value read?
**A.** -8.9% (inactive)

**Q.** With `CCN(CC)c1cc(NC2CCCCC2)c2c3c(onc13)-c1ccccc1C2=O` as the compound, how does the Potency read?
**A.** 11.2 µM (active)

**Q.** `CCc1cccc(CC)c1NC(=O)Cn1c(=O)c(-c2cc(C)ccc2NC(C)=O)nc2ccccc21` was tested. Which “activity, negative = inhibition” value did it give?
**A.** 0.406% (inactive)

**Q.** For `CC(CC(=O)N1CCN(c2ccccc2)CC1)c1ccccc1` (stereo not drawn), which “activity, negative = inhibition” value is on record?
**A.** -1.05% (inactive)

**Q.** How did the “activity, negative = inhibition” value turn out when `CC(C)CCNC(=O)CSc1nc2ccccc2nc1Cc1ccc(Cl)cc1` was run?
**A.** 5.97% (inactive)

**Q.** How did the “activity, negative = inhibition” value turn out when `CCOc1ccc(CC(=O)NCCc2csc3nc(-c4ccccc4F)nn23)cc1` was run?
**A.** -7.65% (inactive)

**Q.** How did the Potency turn out when `CCC1=C/C(=C\c2ccc3c(c2)OCO3)C(=O)S1` was run?
**A.** 15.8 µM (active)

**Q.** `O=C(NC1CC(=O)N(c2ccc(Cl)cc2)C1)C1CCCC1` (stereo not drawn) was tested. Which “activity, negative = inhibition” value did it give?
**A.** -3.22% (inactive)

**Q.** With `Cc1ccc2nc(/C(C#N)=C/c3ccc(-c4ccc(C(=O)OC(C)C)cc4)o3)[nH]c2c1` as the compound, how does the “activity, negative = inhibition” value read?
**A.** -4.05% (inactive)

**Q.** With `COc1ccccc1Nc1c2c(nc3ccc(NC(=O)/C=C/c4cc(OC)c(OC)c(OC)c4)cc13)CCCC2` as the compound, how does the Potency read?
**A.** 14.1 µM (active)

**Q.** With `Cc1ccc(Cl)cc1NC(=O)c1ccccn1` as the compound, how does the “activity, negative = inhibition” value read?
**A.** -6.15% (inactive)

**Q.** `CCC(=O)Nc1ccccc1-c1nc2ccccc2n(CC(=O)Nc2ccc(C)c(C)c2)c1=O` was tested. Which “activity, negative = inhibition” value did it give?
**A.** -4.76% (inactive)

**Q.** How did the “activity, negative = inhibition” value turn out when `CC(C)C(=O)Nc1nc2c(s1)CC(C(C)(C)C)CC2` (stereo not drawn) was run?
**A.** -5.04% (inactive)

**Q.** `COc1ccc(-c2nc3scc(CCNS(=O)(=O)c4cc(F)ccc4OC)n3n2)cc1OC` was tested. Which “activity, negative = inhibition” value did it give?
**A.** -10.1% (inactive)

**Q.** Which Potency does the source give for `CN1/C(=c2/s/c(=C3/C(=O)N(c4ccccc4)NC3=Nc3ccccc3)n(C)c2=O)C(C)(C)c2ccccc21` here?
**A.** 7.94 µM (active)

**Q.** For `CCOC(=O)c1c(NC(=O)COc2cc(C)ccc2C(C)C)sc(C)c1C`, which Potency is on record?
**A.** 25.1 µM (active)

**Q.** How did the “activity, negative = inhibition” value turn out when `O=c1cc(CSc2ncn[nH]2)[nH]c2ccc(F)cc12` was run?
**A.** -1.06% (inactive)

**Q.** `COC(=O)c1cc(S(=O)(=O)N2CCN(c3cc(Cl)ccc3C)CC2)c[nH]1` was tested. Which “activity, negative = inhibition” value did it give?
**A.** 7.65% (inactive)

**Q.** Which “activity, negative = inhibition” value does the source give for `Cc1ccc(C(=O)N/C(=C\c2ccco2)C(=O)N2CCSCC2)cc1C` here?
**A.** -2.66% (inactive)

**Q.** With `CC(=O)N1c2ccccc2CC1C(=O)N1CCN(c2ccc(F)cc2)CC1` (stereo not drawn) as the compound, how does the “activity, negative = inhibition” value read?
**A.** -7.29% (inactive)

**Q.** With `Cc1cc(C)cc(NC(=O)c2cnc3sc(N4CCCC4)nn3c2=O)c1` as the compound, how does the “activity, negative = inhibition” value read?
**A.** 3.36% (inactive)

**Q.** How did the “activity, negative = inhibition” value turn out when `Cc1cc(NC(=O)c2ccc(-c3ccc(Cl)cc3)o2)cc(-c2nc3ncccc3o2)c1O` was run?
**A.** -20% (inactive)

**Q.** With `Cc1ccc(Nc2nnc(SCc3ccccc3)s2)cc1` as the compound, how does the “activity, negative = inhibition” value read?
**A.** -9.63% (inactive)

**Q.** How did the “activity, negative = inhibition” value turn out when `O=C(Nc1nc(-c2ccc(-c3ccccc3)cc2)cs1)c1cnccn1` was run?
**A.** -14.1% (inactive)

**Q.** With `Cc1c(Cl)cccc1NC(=O)C(=O)NCCc1csc2nc(-c3ccccc3F)nn12` as the compound, how does the “activity, negative = inhibition” value read?
**A.** 1.36% (inactive)

**Q.** For `CCCCOC(=O)/C(C#N)=C/c1ccc(-c2cccc(C(F)(F)F)c2)o1`, which “activity, negative = inhibition” value is on record?
**A.** -16.5% (inactive)

**Q.** Which “activity, negative = inhibition” value does the source give for `CCOC(=O)c1cccc(NC(=O)c2cc(S(=O)(=O)N3CCCC(C)C3)cn2C)c1` (stereo not drawn) here?
**A.** 3.72% (inactive)

**Q.** Which Potency does the source give for `Cc1ccc(Nc2nc(-c3ccc(O)cc3O)cs2)nc1` here?
**A.** 5.01 µM (active)

**Q.** With `COc1ccc(C(=O)CSc2c(C(C)C)cnc3c2c(=O)n(C)c(=O)n3C)cc1` as the compound, how does the “activity, negative = inhibition” value read?
**A.** -12.6% (inactive)

**Q.** With `CCN(CC)S(=O)(=O)c1ccc(C(=O)N=c2sc3cccc(OC)c3n2C)cc1` as the compound, how does the “activity, negative = inhibition” value read?
**A.** 2.64% (inactive)

**Q.** `CCOC(=O)c1c(N)sc(C(C)=O)c1C` was tested. Which “activity, negative = inhibition” value did it give?
**A.** -16.5% (inactive)

**Q.** For `Cc1nc2c(-c3ccccc3)c(C)nn2c(C)c1CCC(=O)NCCc1ccccc1`, which “activity, negative = inhibition” value is on record?
**A.** -8.23% (inactive)

**Q.** For `O=C(c1ccccc1)c1ccc(OCC(O)CN2CCCC2)cc1` (stereo not drawn), which “activity, negative = inhibition” value is on record?
**A.** -0.223% (inactive)

**Q.** Which “activity, negative = inhibition” value does the source give for `CCc1nnc(SCC(=O)Nc2cc(OC)ccc2OC)nc1CC` here?
**A.** -13.1% (inactive)

**Q.** How did the Potency turn out when `CCCCCCC(=O)Nc1nc(C)c(-c2csc(Nc3cccc(OC)c3)n2)s1` was run?
**A.** 7.94 µM (active)

**Q.** For `COc1ccc(CCNC(=O)Cn2c(=O)cc(C(F)(F)F)c3c(C)nn(C)c32)c(OC)c1`, which “activity, negative = inhibition” value is on record?
**A.** -7.4% (inactive)

**Q.** Which “activity, negative = inhibition” value does the source give for `CNc1nc(-c2ccccc2OC)nc2ccccc12` here?
**A.** -7.91% (inactive)

**Q.** With `COc1ccccc1-c1nnc(SCC(N)=O)o1` as the compound, how does the “activity, negative = inhibition” value read?
**A.** 7.71% (inactive)

**Q.** With `Cc1cc(N/N=C/c2ccccc2F)c2ccccc2n1` as the compound, how does the “activity, negative = inhibition” value read?
**A.** 0.109% (inactive)

**Q.** How did the “activity, negative = inhibition” value turn out when `Cc1ccc(C)c(CNC(=O)c2cc3ccccn3n2)c1` was run?
**A.** -8.43% (inactive)

**Q.** For `N#CC1=C(N)Oc2c(sc3ccccc23)C1c1ccco1` (stereo not drawn), which Potency is on record?
**A.** 15.8 µM (active)

**Q.** `COc1cccc(NC(=O)CSC2=Nc3ccccc3C3=NC(CC(=O)NC4CCCCC4)C(=O)N23)c1` (stereo not drawn) was tested. Which “activity, negative = inhibition” value did it give?
**A.** -7.37% (inactive)

**Q.** How did the “activity, negative = inhibition” value turn out when `CCOC(=O)c1c(S(=O)(=O)N2CCC(C(=O)NCc3ccccc3OC)CC2)c(C)n(C)c1C` was run?
**A.** 7.16% (inactive)

**Q.** `CCc1ccc2ncc3c(-c4ccc(C)cc4)nn(CC(=O)NCc4ccccc4)c3c2c1` was tested. Which “activity, negative = inhibition” value did it give?
**A.** -6.61% (inactive)

**Q.** How did the “activity, negative = inhibition” value turn out when `CCOC(=O)C1CCCN(C(=O)Cn2ncc3c(C)n(Cc4ccc(F)cc4)c(C)c3c2=O)C1` (stereo not drawn) was run?
**A.** -5.22% (inactive)

**Q.** For `Cc1n[nH]c(=O)nc1N/N=C/c1cccs1`, which “activity, negative = inhibition” value is on record?
**A.** -16.7% (inactive)

**Q.** For `O=C(NCc1cccnc1)C(=O)NCC(c1cccnc1)N1CCN(c2ccccc2)CC1` (stereo not drawn), which “activity, negative = inhibition” value is on record?
**A.** -1.85% (inactive)

**Q.** Which “activity, negative = inhibition” value does the source give for `N#C/C(=C\c1ccccc1C(F)(F)F)C(=O)Nc1ccccc1F` here?
**A.** -2.13% (inactive)

**Q.** For `CC1CCN(S(=O)(=O)c2ccc3c(c2)N(CC(=O)NCCc2ccccc2)C(=O)CO3)CC1`, which “activity, negative = inhibition” value is on record?
**A.** -3.46% (inactive)

**Q.** With `COc1ccc(-c2noc(-c3ccc(N4CCN(c5ccccc5)CC4)c([N+](=O)[O-])c3)n2)cc1OC` as the compound, how does the “activity, negative = inhibition” value read?
**A.** -14.1% (inactive)

**Q.** How did the “activity, negative = inhibition” value turn out when `COC(=O)c1ccc(C(=O)OC)c(NC(=S)N2CCCCC2)c1` was run?
**A.** -4.54% (inactive)

**Q.** `CCOc1ccc(/C=N/Nc2nncc(-c3ccccc3)n2)cc1OC` was tested. Which Potency did it give?
**A.** 2.24 µM (active)

**Q.** `O=C(NC1CCCCC1)c1cc([N+](=O)[O-])ccc1N1CCOCC1` was tested. Which “activity, negative = inhibition” value did it give?
**A.** -5.97% (inactive)

**Q.** For `Cc1ccc(-c2nnc(SCC(=O)NCc3ccccc3)nc2-c2ccc(C)cc2)cc1`, which “activity, negative = inhibition” value is on record?
**A.** -6.11% (inactive)
